In the supplement of paper PMC9694430:
Counter-ions that a name gives are not always drawn.

Columns and labels:
Assay in all cases: thermal shift delta Tm vs DMSO control; higher = stronger stabilization (binding)
Conditions in all cases: 12.5 µM; protein concentration 2 µM
[1] = test system: LOC_OS04G57630-cb004
In short: (§1)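 Rice kinase domain constructs were expressed in E. coli, purified, and tested by differential scanning fluorimetry with compound added in DMSO. Each well of a 96-well plate held 19.5 μl of 2 μM kinase in 100 mM potassium phosphate pH 7.5, 150 mM NaCl, 10% glycerol and 5 × SYPRO Orange, and fluorescence was read from 25°C to 95°C at 0.05°C/s. The melting temperature shift is the mean of triplicates, taken against protein with DMSO alone after Boltzmann fitting.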

[2] = test system: LOC_OS05G07850-cb002
In short: as §1

[3] = test system: LOC_OS05G16824-cb004
In short: as §1

[4] = test system: LOC_OS05G28520-cb001
In short: as §1

[5] = test system: LOC_OS05G30820-cb001
In short: as §1

[6] = test system: LOC_OS05G43570-cb004
In short: as §1

[7] = test system: LOC_OS06G16330-cb003
In short: as §1

[8] = test system: T1, LOC_OS06G22820-cb001
T1 sequence (whole entry): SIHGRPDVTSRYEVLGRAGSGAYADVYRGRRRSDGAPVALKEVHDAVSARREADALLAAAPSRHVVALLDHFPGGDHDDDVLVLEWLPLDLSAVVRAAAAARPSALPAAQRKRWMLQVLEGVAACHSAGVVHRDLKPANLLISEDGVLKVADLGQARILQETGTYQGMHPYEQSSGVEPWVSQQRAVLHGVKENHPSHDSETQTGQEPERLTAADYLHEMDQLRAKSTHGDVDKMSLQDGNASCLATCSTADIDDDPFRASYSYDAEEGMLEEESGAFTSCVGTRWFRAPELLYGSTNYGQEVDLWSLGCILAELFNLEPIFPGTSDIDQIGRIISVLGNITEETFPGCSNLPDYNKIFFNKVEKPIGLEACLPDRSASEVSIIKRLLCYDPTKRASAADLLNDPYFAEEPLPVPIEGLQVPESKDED
In short: as §1

[9] = test system: LOC_OS07G06570-cb004
In short: as §1

[10] = test system: LOC_OS07G07230-cb001
In short: as §1

LOC_OS06G16330-cb003, sequence (as listed by the source): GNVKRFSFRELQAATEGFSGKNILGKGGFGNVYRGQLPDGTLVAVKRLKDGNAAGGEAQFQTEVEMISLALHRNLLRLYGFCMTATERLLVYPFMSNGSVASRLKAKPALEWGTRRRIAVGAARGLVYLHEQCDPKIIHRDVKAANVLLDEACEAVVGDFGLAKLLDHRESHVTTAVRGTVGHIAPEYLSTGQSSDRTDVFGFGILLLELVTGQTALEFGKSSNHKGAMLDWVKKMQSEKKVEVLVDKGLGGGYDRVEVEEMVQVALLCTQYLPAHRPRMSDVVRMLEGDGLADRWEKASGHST

SMILES	thermal shift delta Tm [1] [°C]	thermal shift delta Tm [2] [°C]	thermal shift delta Tm [3] [°C]	thermal shift delta Tm [4] [°C]	thermal shift delta Tm [5] [°C]	thermal shift delta Tm [6] [°C]	thermal shift delta Tm [7] [°C]	thermal shift delta Tm [8] [°C]	thermal shift delta Tm [9] [°C]	thermal shift delta Tm [10] [°C]
O=C(O[C@@H]1Cc2c(O)cc(O)cc2O[C@@H]1c1cc(O)c(O)c(O)c1)c1cc(O)c(O)c(O)c1 [(-)-Epigallocatechin Gallate]	0.03	-2.62	-0.59	0.94	0.74	1.57	0.52	1.84	-0.75	0.18
CNC(=O)c1ccccc1Nc1cc(Nc2ccc(N3CCOCC3)cc2OC)ncc1C(F)(F)F	3.79	7.4	9.96	1.03	3.54	0.9	6.99	0.82	1.56	0.72
N#CC(=C(/N)Sc1ccccc1N)/C(C#N)=C(\N)Sc1ccccc1N	-0.53	-1.4	-1.67	1.16	0.39	0.33	1.2	1.19	-0.22	0.58
O=C(O)CCC(=O)Nc1ccc(Br)cn1 [Bikinin]	0.15	0.5	0.58	0.89	0.45	0.76	0.72	0.48	0.42	-0.18
CN1CCN(c2ccc3nc(-c4c(N)c5c(F)cccc5[nH]c4=O)[nH]c3c2)CC1 [Dovitinib (TKI-258) Dilactic Acid]	3.62	8.93	15.7	1.54	1.04	1.01	6.51	0.63	1.1	0.06
O=S(=O)(NCCNC/C=C/c1ccc(Br)cc1)c1cccc2cnccc12	-0.1	2.68	-0.59	-0.13	0.53	0.62	0.87	0.31	1.14	0.17
C[C@H]1CNC(=O)c2cnn3ccc(nc23)N[C@H](C)c2cc(F)ccc2O1	1.68	10.8	12.5	0.06	0.11	0.56	9.31	-0.23	1.57	0.8
CCN1C(=O)CNc2ncc(-c3ccc(-c4nc[nH]n4)nc3C)nc21	-0.18	0.15	-3.58	0.29	0.42	-0.33	-0.44	0.23	0.95	0.66
NC(=O)c1ccc(N(C(N)=O)c2c(F)cccc2F)nc1-c1ccc(F)cc1F	0.21	-0.33	-5.64	0.58	0.41	0.22	-0.58	0.8	1.05	0.18
CCCCNc1ncc2c(-c3ccc(CN4CCN(C)CC4)cc3)cn([C@H]3CC[C@H](O)CC3)c2n1	6.55	11.9	15.5	0.68	1.96	0.44	13.5	0.17	0.92	-0.01
CCn1cc(-c2ccnc3[nH]c(-c4cccc(CN(C)C)c4)cc23)c(-c2ccc(NC(=O)N(C)C)cc2)n1	1.27	8.63	0.47	0.42	0.52	0.64	4.22	0.71	1.35	0.42
N#Cc1ccc(-c2c(-c3ncn[nH]3)sc(N3CCOCC3)c2C#N)c(F)c1	0.27	-0.29	-1.35	0.33	0.65	0.57	-0.08	0.61	1.08	0.24
COC(=O)[C@]12CCC(C)(C)C[C@H]1[C@H]1C(=O)C=C3[C@@]4(C)C=C(C#N)C(=O)C(C)(C)[C@@H]4CC[C@@]3(C)[C@]1(C)CC2 [Bardoxolone Methyl]	-4.85	-6.24	-7.05	-4.77	0.07	-2.54	-3.91	0.1	0.47	0.11
COc1cc2ncc(-c3ccccc3)nc2cc1OC [Tyrphostin AG 1296]	0.05	5.59	2.99	-0.06	0.8	0.08	2.24	0.24	1.65	0.83
CNC(=O)c1cc(COc2nnc(Nc3ccc(Cl)cc3)c3ccoc23)ccn1 [Telatinib]	0.3	0.35	-3.58	0.37	0.56	0.21	-0.23	0.39	0.17	0.1
CCN(CC)CCNC(=O)c1c(C)[nH]c(/C=C2\C(=O)Nc3ccc(F)cc32)c1C [Sunitinib Malate]	4.24	8.46	13.1	1.41	0.86	0.2	7.74	0.19	0.48	0.56
CC(C)n1ncnc1-c1cn2c(n1)-c1ccc(O[C@@H](C)C(N)=O)cc1OCC2	-0.03	-0.96	-0.54	0.38	0.25	0.23	-0.02	0.43	0.88	0.22
Cc1ccc(NC(=O)c2cccc(C(C)(C)C#N)c2)cc1Nc1ccc2ncn(C)c(=O)c2c1	0.41	0.77	-1.17	0.69	0.63	0.64	0.8	0.86	0.75	0.34
CC1(COc2ccc3c(c2)ncn3-c2ccc3cccc(N4CCC(N)CC4)c3n2)COC1	5.42	16.1	11.8	0.28	1.67	0.2	7.62	0.26	0.43	-0.34
Cc1nc(Nc2n[nH]c3c2CN(C(=O)N[C@H](CN(C)C)c2ccccc2)C3(C)C)c2sccc2n1	0.4	1.45	5.08	2.24	0.45	1.95	0.72	2	1.67	0.02

SMILES	thermal shift delta Tm [1] [°C]	thermal shift delta Tm [2] [°C]	thermal shift delta Tm [3] [°C]	thermal shift delta Tm [4] [°C]	thermal shift delta Tm [5] [°C]	thermal shift delta Tm [6] [°C]	thermal shift delta Tm [7] [°C]	thermal shift delta Tm [8] [°C]	thermal shift delta Tm [9] [°C]	thermal shift delta Tm [10] [°C]
NC(=O)c1ccc2nc(-c3ccc(Oc4ccc(Cl)cc4)cc3)[nH]c2c1 [Chk2 Inhibitor II (BML-277)]	-0.02	3.29	2.79	0.29	-0.18	0.06	0.28	0.74	-0.16	-0.75
CSc1cccc(Nc2ncc3cc(-c4c(Cl)cccc4Cl)c(=O)n(C)c3n2)c1	0.15	5.12	1.03	0.64	0.34	0.27	0.34	0.59	0.45	0.66
O=C(NCc1ccccc1)c1csc(Nc2ccncn2)n1 [Thiazovivin]	0.16	2.6	-1.42	0.2	0.36	1.22	0.41	0.56	0.66	-0.04
CCCCCCCCc1ccc(CCC(N)(CO)CO)cc1 [Fingolimod (FTY720) HCl]	-0.4	1.83	-4.01	-0.43	-0.07	-1.13	-1.94	0.07	0.28	-1.48
COc1cc2c(N3CCN(C(=O)Nc4ccc(OC(C)C)cc4)CC3)ncnc2cc1OCCCN1CCCCC1 [Tandutinib (MLN518)]	2.05	1.44	0.72	0.2	0.16	0.41	-1.38	0.3	1.1	0.38
N#CCNC(=O)c1ccc(-c2ccnc(Nc3ccc(N4CCOCC4)cc3)n2)cc1 [Momelotinib (CYT387)]	3.11	11.6	3.39	0.59	0.75	0.76	7.69	0.49	0.77	0.53
CC(=O)c1c(C)c2cnc(Nc3ccc(N4CCNCC4)cn3)nc2n(C2CCCC2)c1=O	0.52	5.93	5.52	0.05	0.23	0.31	4.77	-0.1	0.7	0.73
C[C@]1(O)C[C@@H](c2nc(-c3ccc4ccc(-c5ccccc5)nc4c3)c3c(N)nccn32)C1 [Linsitinib (OSI-906)]	0.91	1.48	1.1	0.92	0.67	0.81	0.92	0.94	1.13	0.34
Cc1n[nH]c2ncc(C(=O)N3CCC[C@H]3c3ccc(Cl)cc3)cc12	0.01	0.81	-6.54	0.03	0.26	0.19	0.11	0.56	1.74	0.45
CS(=O)(=O)CCNCc1ccc(-c2ccc3ncnc(Nc4ccc(OCc5cccc(F)c5)c(Cl)c4)c3c2)o1 [Lapatinib]	0.95	5.03	-0.92	0.22	0.61	1.4	0.59	1.74	2.3	-0.12
COc1cc2c(cc1OC)[C@@H]1C(=O)c3ccc4c(c3O[C@@H]1CO2)C=CC(C)(C)O4 [Deguelin]	0.18	-0.44	-0.75	-0.03	-0.19	0.47	-0.59	0.97	0.49	-0.57
C[C@@H]1COCCN1c1cc(C2([S@](C)(=N)=O)CC2)nc(-c2cc[nH]c3nccc2-3)n1	-0.11	3.99	-2.04	0.65	0.15	0.19	0.37	-0.1	0.71	-0.05
Cc1cc(C)c(/C=C2\C(=O)Nc3ccccc32)[nH]1 [Semaxanib (SU5416)]	0.62	6.49	8.99	0.65	0.48	0.37	6.54	0.6	1.4	-0.2
CCNc1nc(Nc2cc(F)c(C(=O)N3CCOCC3)cc2OC)ncc1C(F)(F)F	0	3.03	1.21	0.71	0.46	0.26	0.76	0.28	0.96	-0.16
Cc1c(NC(=O)c2ccc(C(C)(C)C)cc2)cccc1-c1cn(C)c(=O)c(Nc2ccc(C(=O)N3CCOCC3)cc2)n1	0.37	0.29	0.48	0.5	0.18	0.64	0.07	0.84	1.05	-0.21
Cn1cnc2c(F)c(Nc3ccc(Br)cc3F)c(C(=O)NOCCO)cc21	0.45	1.86	-1.71	0.55	0.44	0.51	-0.03	0.61	1.32	-0.18
CC(C)(O)CNc1ncc(-c2ccnc(Nc3ccncc3)n2)c(CC2CC2)n1 [VPS34 inhibitor 1 (Compound 19, PIK-III analogue)]	0.13	6.5	2.61	0.38	0.25	0.5	3.99	0.4	1.83	0.44
Cc1cc(O)c(-c2ccc([C@@H](C)CN)cc2)c2c1[nH]c(=O)c1sccc12 [OTS514 hydrochloride]	0.19	5	-0.88	0.49	0.55	0.45	1.74	0.65	1.65	0.6
C1=N/C2=N/c3ccc(OCCN4CCCC4)c(c3)COC/C=C/COCc3cccc(c3)C(=C1)N2 [Pacritinib (SB1518)]	4.36	12.8	7.5	3.33	0.55	0.68	10.1	0.41	1.64	0.85
